This is an account of results in PubChem BioAssay AID623868 (Vanderbilt High Throughput Screening Facility, 2012).

In all, about 2,100 compounds went through this assay and about 760 (36%) were called active. These entries were drawn from the full list. Values without a mark were called inactive.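 How the source made its calls: active means thallium-flux fluorescence traces judged by eye to show enhanced or reduced glutamate response, manual score 1 or -1, so both directions (some results past the limit were not filed as active); inactive means the rest, including fluorescent or raised-baseline compounds.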

A short description of the test: non-GIRK thallium flux modulation in mGlu8 cells, confirmation, counter-screen for GIRK activator project, cell-based, HEK-293 rmGlu8, no GIRK (AID 623868).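 Further: extra codes mark interference with 3 for fluorescent and 4 for baseline rise.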 The settings on record: thallium flux fluorescence, at 10 µM, actives lie on both sides, codes: 1 enhancer, -1 blocker, 0 none, thallium stimulus containing EC20 glutamate. Background: Counterscreens check selectivity or assay interference.
Turning to `Cc1csc(NC(=S)Nc2cccc(Cl)c2)n1`, the manual score is 1 (active).

Consider `CCc1nnc(NS(=O)(=O)c2ccc(NC(=S)NC(=O)c3ccccc3)cc2)s1`, for which the manual score is 0.

Take `S=c1[nH]nc(-c2ccco2)n1/N=C/c1ccc(Cl)cc1Cl`: the manual score is 1 (active).

Consider `CC(C)Cn1cnc2sc3c(c2c1=N)CCCC3`, for which the manual score was 0.

As to `CCN(CC)S(=O)(=O)c1cccc(S(=O)(=O)c2cccc(S(=O)(=O)N(CC)CC)c2)c1`, the manual score was 0.

For `Cn1cc(CCC(=O)NCc2ccc3c(c2)OCO3)c2ccccc21`, the manual score is 0.

For `Cc1cccc2c1nc(-c1ccccc1)n1cnnc21`, the manual score was 0.

In the case of `Cc1cccc(-n2ncc3c(NCCc4ccc(S(N)(=O)=O)cc4)ncnc32)c1`, the manual score was 0.

Regarding `Cc1ccc(NC2=NC(=S)N(CC#N)C23CCCCC3)cc1`, the manual score is 1 (active).

For `Clc1cccc(CSc2nc3ccncc3[nH]2)c1`, the manual score was 0.

On to `S=C(N/N=C/c1ccccc1)N1CCOCC1`, for which the manual score is 1 (active).

As for `COc1cc(Cl)cc2c1Sc1ccccc1/C2=C/CCN(C)C`, the manual score is 0.

As to `CCCC(=O)Nc1ccc(NC(=O)C2CC2)cn1`, the manual score was 0.

As for `CNc1nc(Cl)nc(NC(C)(C)C)n1`, the manual score is 0.

Consider `CN(c1ccc(OCC(=O)OCC(=O)Nc2ccccc2F)cc1)S(=O)(=O)c1cccs1`, for which the manual score was 0.

Consider `Nc1sccc1C(=O)c1ccccc1`, for which the manual score was 0.

In the case of `COc1ccccc1NC(=O)COc1ccc(C(F)(F)F)cc1[N+](=O)[O-]`, the manual score is 0.

As to `O=C(CC(O)(C(F)(F)F)C(F)(F)F)Nc1ccc(Cl)c(Cl)c1`, the manual score was 0.

With `CC1CCN(c2ccc(NC(=S)NC(=O)c3ccco3)cc2)CC1`, the manual score was 1 (active).

On to `O=C(O)c1oc2ccccc2c1CSc1ccccn1`, for which the manual score is 0.

Turning to `C/C(=N\NC(=O)c1csc(C)c1C)c1ccc(Cl)s1`, the manual score was 1 (active).

On to `Cc1ccc(NC(=S)NNc2ncc(C(F)(F)F)cc2Cl)c(C)c1`, for which the manual score is 1 (active).

`CCCCOc1cccc(OCCCC)c1C(=O)Nc1cc(C)on1`: the manual score was 0.

`CCOC(=O)c1cccc(-n2c(C)cc(C=O)c2C)c1`: the manual score was 0.

As for `C=CCOc1cccc(C2C(C(=O)c3ccc(C)o3)=C(O)C(=O)N2c2nccs2)c1` (configuration not stated), the manual score was 3.

As to `O=C(CNC(=S)NC(=O)c1ccco1)c1ccccc1`, the manual score is 1 (active).

Turning to `NC1=NC2(CCCCC2)n2c(nc3ccccc32)N1`, the manual score was 0.

For the compound `CC1(C)Cc2cccc(OCC(=O)Nc3ccccc3N3CCOCC3)c2O1`, the manual score is 0.

Take `CCCCNC(=S)NC(=O)c1ccc(Cl)cc1Cl`: the manual score was 1 (active).

Turning to `Cc1ccc(C(=O)c2ccc(N3CCOCC3)c(F)c2)cc1`, the manual score was 0.

Take `O=C(NC(=S)N1CCCc2ccccc21)c1ccc(Cl)cc1`: the manual score was 1 (active).

On to `Cc1cc([N+](=O)[O-])ccc1NC(=S)NC(=O)Cc1ccccc1`, for which the manual score was 1 (active).

With `CCCCN(CCCC)C(=S)NC(=O)c1ccccc1Cl`, the manual score is 1 (active).

Regarding `O=C1C2C3C=CC(C3)C2C(=O)N1/N=C/c1cn(Cc2ccccc2)c2ccccc12` (configuration not stated), the manual score was 0.

On to `C=CCOc1ccc(/C(O)=C2/C(=O)C(=O)N(CCCN3CCOCC3)C2c2ccccc2)cc1` (configuration not stated), for which the manual score was 0.

Turning to `O=C(CCc1nc(-c2ccccc2F)no1)NCCN1CCN(Cc2ccccc2)CC1`, the manual score was 0.

As for `CCc1nnc(NC(=O)CSc2nnc(-c3c[nH]c4ccccc34)n2CC)s1`, the manual score was 0.

For `C=CCn1c(SCC(=O)Nc2sccc2C(N)=O)nc2ccc(Cl)cc2c1=O`, the manual score was 1 (active).

With `Cc1ccccc1Cn1c(=N)n(CC(=O)c2ccco2)c2ccccc21`, the manual score was 0.

As to `Cc1cccc(OCC(O)CN2C(C)(C)CC(O)CC2(C)C)c1` (configuration not stated), the manual score is 0.

With `O=C(O)c1cnc(-c2ccccc2)nc1Sc1ccccc1Cl`, the manual score is 0.

Take `CCn1c(-c2cc3c(C(F)(F)F)nn(C)c3s2)n[nH]c1=S`: the manual score is 0.

Regarding `COc1ccc(NC(=O)C(=O)NNC(=O)c2cccs2)c(OC)c1`, the manual score is 1 (active).

On to `COc1cccc(C(=O)NC(=S)Nc2ccc3c4c(cccc24)CC3)c1`, for which the manual score is 1 (active).

Take `CO/N=C(\Cn1ncc(N2CCCC2)c(Br)c1=O)c1ccc(Cl)cc1`: the manual score was 0.

`O=C(Nc1nnc(-c2ccc3c(c2)CCCC3)o1)c1ccccc1`: the manual score is 1 (active).

As to `CC1(C)CC(=O)C2=C(C1)NC(SCC(=O)Nc1ccccc1)=C(C#N)C2c1ccco1` (configuration not stated), the manual score was 0.5.

Regarding `CCNC(=S)N/N=C/c1c(Cl)cccc1Cl`, the manual score is 1 (active).

For the compound `CN(C)S(=O)(=O)N(CC(=O)Nc1ccc2ccccc2c1)c1ccccc1`, the manual score was 0.

Regarding `Fc1ccc(NC(=S)Nc2ccccc2OC(F)F)cc1Cl`, the manual score is 0.

For `CCCCN(CCCC)S(=O)(=O)c1ccc(NC(=O)c2ccc([N+](=O)[O-])cc2Cl)cc1`, the manual score is 0.

As to `CCN(CC(=O)c1c(N)n(C)c(=O)n(C)c1=O)c1cccc2ccccc12`, the manual score was 0.

For the compound `Cc1ccccc1C(=O)NC(=S)Nc1sc2c(c1C#N)CCCC2`, the manual score is 0.

Regarding `CCn1c(SCc2ccc(Cl)cc2)nnc1-c1ccccc1`, the manual score was 0.

Consider `CCOc1ccccc1Cn1c(=O)oc2ccc(C)cc21`, for which the manual score was 0.

Consider `CCCCCn1c(NCc2ccco2)nc2ccccc21`, for which the manual score was 0.

With `CCOc1ccc(NC(=O)NC23CC4CC(CC(C4)C2)C3)cc1`, the manual score is 0.

Turning to `Cc1ccc2cccc(NC(=S)NC(=O)c3ccnn3C)c2n1`, the manual score is 0.

With `COC(=O)C1CCCN1C(=O)c1cccs1` (configuration not stated), the manual score was 0.

As for `Cc1cc(C)nc(Sc2ncnc3sc4c(c23)CCC4)n1`, the manual score was 1 (active).

As for `O=c1c2cc(Cl)ccc2[nH]c(=S)n1Cc1cccs1`, the manual score was 1 (active).

`C/C(=N\NC(=S)NCCc1ccccc1)c1ccc(C)cc1`: the manual score was 0.

For `COc1ccc2nc(N=Nc3ccc(O)c4ccccc34)sc2c1`, the manual score is 0.

Take `Cc1ccc(C(=O)NNC(=S)NC(=O)c2ccc(Cl)cc2)cc1`: the manual score was 1 (active).

Consider `COc1ccc(N(CC(=O)NC2CCCC2)C(=O)Cn2nnc(-c3ccc(C)cc3)n2)cc1`, for which the manual score was 0.

As to `CCOC(=O)c1c(NC(=O)C2C3C=CC(C3)C2C(=O)O)sc2c1CCC(CC)C2` (configuration not stated), the manual score was 0.

Turning to `Clc1ccc(/C=N/Nc2nc(Cl)nc3ccccc23)cc1`, the manual score is 0.

Consider `COc1ccc(CNc2nc(-c3cccnc3)nn2C(=O)c2ccco2)cc1`, for which the manual score was -1 (active).

Regarding `CC1CCCN(C(C(=O)Nc2ccc3c(c2)OCO3)c2ccccc2)C1` (configuration not stated), the manual score was -0.5.

Turning to `Cc1onc(-c2ccccc2)c1C(=O)NC(=S)Nc1sc2c(c1C#N)CCCC2`, the manual score was 1 (active).

As to `COc1ccc(-n2c(=O)[nH]cc(C(=O)Nc3ccc(NC(C)=O)cc3)c2=O)cc1`, the manual score is 0.

`CC(=O)c1cccc(NC(=S)NC(=O)c2cccc(Cl)c2)c1`: the manual score is 1 (active).

Consider `O=C(NNC(=O)c1cccs1)Nc1cccc(Cl)c1`, for which the manual score was 0.

Regarding `COc1ccc(OCC(=O)NNC(=O)C(=O)Nc2ccc(C)cc2)cc1`, the manual score is 1 (active).

Consider `COc1ccc(NC2=NC(=S)N(c3ccccc3C)C23CCCCC3)cc1`, for which the manual score is 1 (active).

As for `CCC/C(=N/NC(=O)c1csc(C)c1C)c1ccc(Cl)s1`, the manual score was 0.

On to `CCNC(=S)Nc1scc(-c2ccccc2)c1C(=O)OCC`, for which the manual score was 1 (active).

For the compound `CCC1(C)Cc2c(sc3c2c(=O)n(C)c2nnc(SCc4ccc5c(c4)OCO5)n32)CO1` (configuration not stated), the manual score is 0.

With `CC(Sc1nnnn1C)C(=O)Nc1ccc(Oc2ccccc2)cc1` (configuration not stated), the manual score was 0.5.

As for `O=C(c1csc2c1CCCC2)N1CCN(c2ccc(F)cc2)CC1`, the manual score was 0.

For `O=c1c2ccccc2nc(SCc2cn3ccsc3n2)n1-c1ccc(F)cc1`, the manual score was -1 (active).

In the case of `CC1CCC/C(=N\NC(=O)COc2ccc(Cl)cc2Cl)C1` (configuration not stated), the manual score was 0.

Turning to `CCCN(CCC)C(=O)CSc1nc2ccccc2c(=O)n1C1CCCC1`, the manual score was -1 (active).

In the case of `O=C(CC(=O)Nc1ccccn1)Nc1ccccn1`, the manual score was 0.

Take `COc1ccc(C(=O)Nc2ccc(S(=O)(=O)NCc3ccco3)cc2)cc1OC`: the manual score is -0.5.

Consider `S=C1NC2=C(CCCC2)C2(CCCCC2)N1`, for which the manual score was 0.

Take `Cc1cccc(C)c1NC(=S)NC(=O)c1ccccc1F`: the manual score is 1 (active).

Consider `O=C(NC(=S)Nc1ccc(Cl)cn1)c1cccs1`, for which the manual score is 1 (active).

Turning to `CCOC(=O)c1cc(-c2ccc(Cl)cc2)nc2c1c(C)nn2CCC#N`, the manual score was 0.

As to `Cc1cccc(C)c1NC(=O)C(NC(=O)c1ccccn1)c1ccc([N+](=O)[O-])cc1` (configuration not stated), the manual score was 0.

Consider `O=c1c2ccccc2nc(-c2cccc(Cl)c2)n1O`, for which the manual score is 1 (active).

For the compound `COc1ccc(NC2=Nc3cccc4cccc2c34)cc1OC`, the manual score was 0.

For the compound `CC(C)(C)c1nn(-c2ccccc2)c2[nH]c(=O)c(CNCc3ccc4c(c3)OCO4)cc12`, the manual score was -1 (active).

For the compound `COc1ccc(/C=C2\C(=O)NC(=S)N2C(=O)c2ccc(F)cc2)cc1`, the manual score is 1 (active).

On to `S=C(NN=C(C1CC1)C1CC1)Nc1ccccc1`, for which the manual score is 0.

With `COc1cc(NC(=O)Cn2nnc(-c3ccccc3N)n2)cc(OC)c1`, the manual score is 0.

Take `Cc1nnc(NC(=O)c2ccco2)s1`: the manual score is 0.

As for `Cc1cc2nc(CCN(C(=S)NCC(C)C)C3CCCC3)[nH]c2cc1C`, the manual score was 0.

With `CCc1cccc(CC)c1-n1c(SCC(=O)N2CCc3ccccc3C2)nnc1-c1cccnc1`, the manual score is 0.

Regarding `C(/C=C/C=C/Nc1ccccc1)=Nc1ccccc1`, the manual score is 3.

With `Cc1ccc(C)c(NC(=S)NNC(=O)c2csc(C(C)C)c2)c1`, the manual score was 1 (active).

Consider `O=C(O)CCCCCNc1nc2ncn(Cc3ccccc3)c2c(=O)[nH]1`, for which the manual score is 0.

In the case of `O=C(Nc1nnc(-c2ccc3c(c2)CCCC3)o1)C1COc2ccccc2O1` (configuration not stated), the manual score was 1 (active).

On to `CCOC(=O)C(C)Oc1ccc2c(CC)cc(=O)oc2c1C` (configuration not stated), for which the manual score is -0.5.

Regarding `Cc1cccc(OCC(=O)NC(=S)Nc2ccccc2N2CCOCC2)c1`, the manual score was 0.

Regarding `Cc1ccc(NCC(=O)Nc2cccc(S(=O)(=O)N(C)C)c2)c(Cl)c1`, the manual score was 0.

On to `CCCOc1cccc(-c2cc(-c3n[nH]c(=S)n3CC)c3ccccc3n2)c1`, for which the manual score was 1 (active).
